Reference: PubChem BioAssay (Tox21)
Inconclusive results are not listed. The source holds several records for some structures; these can differ, active in one and inactive in another. Activity calls are given as the source filed them. Calls come from the whole dose curve.

What was measured:
[1] = target: Acetylcholinesterase (Homo sapiens) (UniProt P22303); experiment: Acetylcholinesterase (AChE) small molecule antagonists: colormetric cell-based qHTS assay (AID 1347395); note: nearly all actives have a fitted effect of over 30% in size; note: potency is the fitted concentration of half-maximal effect
Sequence of Acetylcholinesterase (Homo sapiens) (P22303 whole entry, looked up): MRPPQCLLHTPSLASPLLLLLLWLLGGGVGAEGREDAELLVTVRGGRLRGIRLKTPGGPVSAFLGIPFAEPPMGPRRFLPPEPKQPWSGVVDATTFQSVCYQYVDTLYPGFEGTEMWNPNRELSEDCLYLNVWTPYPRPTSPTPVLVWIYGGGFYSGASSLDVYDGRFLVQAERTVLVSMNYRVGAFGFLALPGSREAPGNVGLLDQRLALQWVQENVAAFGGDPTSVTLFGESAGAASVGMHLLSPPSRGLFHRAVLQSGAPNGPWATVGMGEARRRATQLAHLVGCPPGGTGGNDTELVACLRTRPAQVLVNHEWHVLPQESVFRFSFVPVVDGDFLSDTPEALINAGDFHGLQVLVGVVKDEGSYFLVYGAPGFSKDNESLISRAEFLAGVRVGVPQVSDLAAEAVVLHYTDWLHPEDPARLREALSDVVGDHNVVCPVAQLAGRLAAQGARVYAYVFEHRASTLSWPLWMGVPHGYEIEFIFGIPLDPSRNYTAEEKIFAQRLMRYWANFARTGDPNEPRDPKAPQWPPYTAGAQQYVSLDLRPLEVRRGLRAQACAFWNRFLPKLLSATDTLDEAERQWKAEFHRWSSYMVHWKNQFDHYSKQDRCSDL
Method in brief: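 AChE inhibition read colorimetrically via DTNB–thiocholine in SH-SY5Y cells. Compound 30 min, substrate 90 min, both 37 C.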

[2] = target: Acetylcholinesterase (Homo sapiens) (UniProt P22303); experiment: Acetylcholinesterase (AChE) small molecule antagonists: enzyme-based qHTS assay (AID 1347397); conditions: Potency: AChE enzyme activity inhibition; outcome: AChE enzyme activity inhibition; note: nearly all actives have a fitted effect of over 55% in size; note: potency is the fitted concentration of half-maximal effect
Method in brief: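 In this quantitative HTS, compounds from the Tox21 10K collection were preincubated 30 min at ambient temperature with recombinant human AChE dispensed at 50 mU/mL. Hydrolysis of acetylthiocholine was then followed for 10 min by DTNB colour development.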

[3] = target: Acetylcholinesterase (Homo sapiens) (UniProt P22303); experiment: Acetylcholinesterase (AChE) small molecule antagonists: fluorescence cell-based qHTS assay (AID 1347398); conditions: Potency: AChE activity; outcome: AChE activity; note: nearly all actives have a fitted effect of over 50% in size; note: potency is the fitted concentration of half-maximal effect
Method in brief: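 Cells (SH-SY5Y) attached overnight, were dosed with compound or DMSO vehicle for 30 min at 37 C, and then incubated 40 min at room temperature with acetylthiocholine and Thiolite Green; green fluorescence indexed AChE activity.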

[4] = target: Acetylcholinesterase (Homo sapiens) (UniProt P22303); experiment: Acetylcholinesterase (AChE) small molecule antagonists: enzyme-based qHTS assay with human liver microsomes (AID 1347399); conditions: Potency: qHTS inhibition; outcome: qHTS inhibition; note: nearly all actives have a fitted effect of over 60% in size
Method in brief: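 Recombinant human AChE (50 mU/mL in the enzyme mix) and human liver microsomes (0.25 mg/mL final) were preincubated with compound and NADPH (0.25 mg/mL final) for 30 min at 37 C. Acetylthiocholine/DTNB was then added; thiocholine was read colorimetrically after 10 min at room temperature.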

Measured: Potency

FC(F)(F)c1ccccc1
inactive: [1] | [2] | [3] | [4]

OC[C@H]1O[C@@H]2O[C@H]3[C@H](O)[C@@H](O)[C@@H](O[C@H]4[C@H](O)[C@@H](O)[C@@H](O[C@H]5[C@H](O)[C@@H](O)[C@@H](O[C@H]6[C@H](O)[C@@H](O)[C@@H](O[C@H]7[C@H](O)[C@@H](O)[C@@H](O[C@H]1[C@H](O)[C@H]2O)O[C@@H]7CO)O[C@@H]6CO)O[C@@H]5CO)O[C@@H]4CO)O[C@@H]3CO
inactive: [1] | [2] | [3] | [4]

CC(=O)C(=O)O
inactive: [1] | [2] | [3] | [4]

CC/C(=C(\c1ccc(O)cc1)c1ccc(OCCN(C)C)cc1)c1ccccc1
inactive: [4]
active: [1] 44.9 µM | [2] 79.9 µM | [3] 40 µM

c1cc(C(c2ccc(OCC3CO3)cc2)c2ccc(OCC3CO3)cc2)ccc1OCC1CO1 (stereo not given)
inactive: [1] | [2] | [3] | [4]

CCOB(OCC)OCC
inactive: [1] | [2] | [3] | [4]

CCC(=O)/C=C/C1C(C)=CCCC1(C)C (stereo not given)
inactive: [1] | [2] | [3] | [4]

CCN1CCCC1=O
inactive: [1] | [2] | [3] | [4]

CC(C)CCCC(C)CCCC(C)CCCCC(C)CCCC(C)CCCC(C)C (stereo not given)
inactive: [1] | [2] | [3] | [4]

C#CC(O)CCC (stereo not given)
inactive: [1] | [2] | [3] | [4]

CCC(=O)OCCC(C)CCC=C(C)C (stereo not given)
inactive: [1] | [2] | [3] | [4]

CCCN1C=CN(C)C1
inactive: [1] | [2] | [3] | [4]

COc1ccc(C)cc1[N+](=O)[O-]
inactive: [1] | [2] | [3] | [4]

N[C@@H](Cc1c[nH]c2ccccc12)C(=O)O
inactive: [1] | [2] | [3] | [4]

CC(C)OC=O
inactive: [1] | [2] | [3] | [4]

CCOC(=O)/C=C/c1ccccc1
inactive: [1] | [2] | [3] | [4]

CC(C)CC(C)(C)C
inactive: [1] | [2] | [3] | [4]

O=C1OC(=O)c2cccc3cccc1c23
inactive: [1] | [2] | [3] | [4]

Nc1nc(Cl)cc(Cl)n1
inactive: [1] | [2] | [3] | [4]

CN(N=O)C(=O)N[C@@H]1[C@@H](O)[C@H](O)[C@@H](CO)O[C@@H]1O
inactive: [1] | [2] | [3] | [4]

O=C(O)c1ccc(Cl)c(Cl)c1
inactive: [1] | [2] | [3] | [4]

Cc1cc(C)c(C)cc1C
inactive: [1] | [2] | [3] | [4]

CC(=O)c1ccc(O)c(C(N)=O)c1
inactive: [1] | [2] | [3] | [4]

C[C@H]1C[C@H]2[C@@H]3CCC4=CC(=O)C=C[C@]4(C)[C@@]3(Cl)[C@@H](O)C[C@]2(C)[C@@]1(O)C(=O)CO
inactive: [1] | [2] | [3] | [4]

O=C(/C=C/c1ccccc1)OCc1ccccc1
inactive: [1] | [2] | [3] | [4]

CCc1ccccc1O
inactive: [1] | [2] | [3] | [4]

CC/C(=C\C(=N/O)C(N)=O)C(C)[N+](=O)[O-] (stereo not given)
inactive: [1] | [2] | [3] | [4]

COC(=O)NN
inactive: [1] | [2] | [3] | [4]

CCOC(C)OCC
inactive: [1] | [2] | [3] | [4]

OC/C=C/c1ccccc1
inactive: [1] | [2] | [3] | [4]

OCCO
inactive: [1] | [2] | [3] | [4]

O=C(O)c1cccc(C(=O)O)c1
inactive: [1] | [2] | [3] | [4]

CCCCCCCC/C=C\CCCCCCCC(=O)O
inactive: [1] | [2] | [3] | [4]

CCC(C)COC(C)=O (stereo not given)
inactive: [1] | [2] | [3] | [4]

O=C(c1ccccc1)c1ccc(O)cc1O
inactive: [1] | [2] | [3] | [4]

CC(=O)OCCOC(C)=O
inactive: [1] | [2] | [3] | [4]

C1CNCCN1
inactive: [1] | [2] | [3] | [4]

CC1=CC(C)C(C=O)CC1 (stereo not given)
inactive: [1] | [2] | [3] | [4]

C=C[C@](C)(O)CC[C@@H]1[C@@]2(C)CCCC(C)(C)[C@@H]2CC[C@@]1(C)O
inactive: [1] | [2] | [3] | [4]

CC(=O)Oc1ccc(C2(c3ccc(OC(C)=O)cc3)Oc3ccccc3NC2=O)cc1
inactive: [1] | [2] | [3] | [4]

CC(C)(C)NC(=O)[C@H]1CC[C@H]2[C@@H]3CC[C@H]4NC(=O)C=C[C@]4(C)[C@H]3CC[C@]12C
inactive: [1] | [2] | [3] | [4]

O=C1OC(O)C(C(Cl)Cl)=C1Cl (stereo not given)
inactive: [1] | [2] | [3] | [4]

CCSC(=O)N(CC(C)C)CC(C)C
inactive: [1] | [2] | [3] | [4]

Cc1ccc(S(N)(=O)=O)cc1
inactive: [1] | [2] | [3] | [4]

O=C(OCc1ccccc1)c1ccccc1
inactive: [1] | [2] | [3] | [4]

CN1CN(C)CN(C)C1
inactive: [1] | [2] | [3] | [4]

O=S(=O)(O)CCS
inactive: [1] | [2] | [3] | [4]

CCCCOC(=O)c1ccccc1C(=O)OCC(CC)CCCC (stereo not given)
inactive: [1] | [2] | [3] | [4]

CC/C=C/CCO
inactive: [1] | [2] | [3] | [4]

CNC(=S)N(C)C
63.9 µM (active) and inactive: [2]
inactive: [1] | [4]
32 µM (active) and inactive: [3]

NS(=O)(=O)c1ccc(C(=O)O)cc1
inactive: [1] | [2] | [3] | [4]

c1ccc(-c2ccccn2)nc1
inactive: [1] | [2] | [3] | [4]

CC(C)C(=O)OC/C=C/c1ccccc1
inactive: [1] | [2] | [3] | [4]

CC(=O)Nc1ccn(C2COC(COC(=O)c3ccccc3)O2)c(=O)n1 (stereo not given)
inactive: [1] | [2] | [3] | [4]

CCCCCCCCN
inactive: [1] | [2] | [3] | [4]

CCC(=O)Oc1ccc(/C(CC)=C(\CC)c2ccc(OC(=O)CC)cc2)cc1
inactive: [1] | [2] | [3] | [4]

CC(C)(O)c1ccc(CNC(=O)c2cccnc2Oc2ccc3nonc3c2)cc1
inactive: [1] | [2] | [3] | [4]

CC(CC(=O)O)CC(C)(C)C (stereo not given)
inactive: [1] | [2] | [3] | [4]

CCOC(=O)OC(C)OC1=C(C(=O)Nc2ccccn2)N(C)S(=O)(=O)c2ccccc21 (stereo not given)
inactive: [1] | [2] | [3] | [4]

COC(=O)Nc1ccc(Cl)c(Cl)c1
inactive: [1] | [2] | [3] | [4]

CCCCCCCCCCCCCCCCC(=O)O
inactive: [1] | [2] | [3] | [4]

CCCc1ccc(O)cc1
inactive: [1] | [2] | [3] | [4]

COC(C)COC(C)COC(C)CO (stereo not given)
inactive: [1] | [2] | [3] | [4]

CCC(=O)OC(C)c1ccccc1 (stereo not given)
inactive: [1] | [2] | [3] | [4]

NC(CCC(=O)O)C(=O)O (stereo not given)
inactive: [1] | [2] | [3] | [4]

O=C(O)CCSCCC(=O)O
inactive: [1] | [2] | [3] | [4]

COc1cc(C(=O)N2CCCCCCC2)cc(OC)c1OC
inactive: [1] | [2] | [3] | [4]

O=c1cc[nH]c(=O)[nH]1
inactive: [1] | [2] | [3] | [4]

CC(=O)Nc1ccc(C(=O)CCl)cc1
inactive: [1] | [2] | [3] | [4]

CC(C)(C)CC(C)(C)N
inactive: [1] | [2] | [3] | [4]

O=C(Cl)c1ccc([N+](=O)[O-])cc1
inactive: [1] | [2] | [3] | [4]

C/C=C/c1ccc(OC)cc1
inactive: [1] | [2] | [3] | [4]

CCc1ccc(CCOc2ccc(CC3SC(=O)NC3=O)cc2)nc1 (stereo not given)
inactive: [1] | [2] | [3] | [4]

CC(C)(C)C1=CC(=O)C=C(C(C)(C)C)C1=O
inactive: [1] | [2] | [3] | [4]

C#C[C@]1(O)CC[C@H]2[C@@H]3CCc4cc(OC)ccc4[C@H]3CC[C@@]21C
inactive: [1] | [2] | [3] | [4]

C[C@](N)(Cc1ccc(O)c(O)c1)C(=O)O
inactive: [1] | [2] | [3] | [4]

CN1CCN(C2Cc3ccccc3Sc3ccc(Cl)cc32)CC1 (stereo not given)
inactive: [1] | [2] | [3] | [4]

CN(Cc1cnc2nc(N)nc(N)c2n1)c1ccc(C(=O)N[C@@H](CCC(=O)O)C(=O)O)cc1
inactive: [1] | [2] | [3] | [4]

Cc1c(F)cc2c(=O)c(C(=O)O)cn3c2c1CCC3C (stereo not given)
inactive: [1] | [2] | [3] | [4]

NC(=O)N1C(=O)C(C(=O)c2cc(Cl)cs2)c2cc(F)c(Cl)cc21 (stereo not given)
inactive: [1] | [2] | [3] | [4]
